# Screens (PubChem)
# The list is not random: actives were taken first. Their share in the collection is about 7.3%.
# SMN2 splice enh – increases expression of the SMN2 splice variant; HEK293 SMN2-luciferase splicing reporter, luminescence, 30-36 h; AID 1458; hit rate 2.8% among 210,000; Potency, µM (highest dose often 46.1 µM), for inactives: top-dose activity change, positive = activation, hits mostly activators; also: % of control where 0% means no effect; nearly all actives have a fitted effect of over 55% in size
#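 HEK293 cells carry an SMN2 […]–luciferase reporter in which exon 7 inclusion puts luciferase in frame. Cells were plated 10-12 h before compound addition, then incubated 30-36 h at 37C. ONE-Glo luminescence was read; sodium butyrate at 4.5 mM final served as control.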
# FLuc modulator – firefly luciferase modulation, counter-screen for miR-21 project; purified FLuc, Km substrates, luminescence inhibition; Potency, µM (titrated, usually from 57.5 µM), for inactives: at the highest dose activity change, negative = inhibition, actives largely listed as inhibitors; hit rate 6.9% among 360,000; P08659;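 also: plate controls were vehicle for no effect and reference inhibitor for full effect; nearly all actives have a fitted effect of over 55% in size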
# Target sequence (P08659 whole entry, looked up): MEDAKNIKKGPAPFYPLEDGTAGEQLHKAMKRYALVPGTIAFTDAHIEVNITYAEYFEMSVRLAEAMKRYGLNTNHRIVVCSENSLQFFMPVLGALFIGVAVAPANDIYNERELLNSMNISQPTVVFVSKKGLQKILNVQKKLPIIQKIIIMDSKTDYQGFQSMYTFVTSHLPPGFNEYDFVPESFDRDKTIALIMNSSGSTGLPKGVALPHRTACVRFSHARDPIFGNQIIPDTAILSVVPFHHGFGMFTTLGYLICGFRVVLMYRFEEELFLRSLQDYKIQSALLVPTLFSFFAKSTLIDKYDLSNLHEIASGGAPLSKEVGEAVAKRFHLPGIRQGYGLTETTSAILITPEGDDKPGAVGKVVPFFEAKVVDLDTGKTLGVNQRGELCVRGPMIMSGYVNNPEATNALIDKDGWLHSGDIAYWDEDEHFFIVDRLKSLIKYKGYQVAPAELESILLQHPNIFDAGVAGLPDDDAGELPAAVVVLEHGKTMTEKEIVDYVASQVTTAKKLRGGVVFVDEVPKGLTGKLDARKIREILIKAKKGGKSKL
#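 Purified P. pyralis luciferase, 10 nM final, with Km-level 10 uM D-luciferin and 10 uM ATP in 50 mM Tris acetate pH 7.5, 10 mM Mg acetate, 0.01% Tween-20, 0.05% BSA; 6-point qHTS titration about 60 µM downward; luminescence read.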
# NPC1 promoter act – NPC1 promoter activation. hit rate 2.4% among 320,000. Huh7 NPC1 promoter luciferase reporter, 24 h. Potency, µM (top dose mostly 9.22 µM), for the others: at the highest dose activation, hits mostly activators. AID 485313; also: % of control where 0% means no effect; nearly all actives have a fitted effect of over 60% in size
#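 Luciferase expression driven by the NPC1 promoter was measured in stably transfected Huh7 cells after a 24 h compound incubation, using a luciferase reagent and a luminescence read.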
# Rab9 promoter act – Rab9 promoter activation; Huh7 Rab9 promoter-luciferase reporter, luminescence, 24 h; Potency, µM (titrated, usually from 9.22 µM), for inactives: top-dose activation, negative = inhibition, hits mostly activators; hit rate 2.8% among 320,000; AID 485297; also: % of control where 0% means no effect; nearly all actives have a fitted effect of over 60% in size
#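 Rab9 promoter-driven luciferase in stably transfected Huh7 cells; 1500 cells/well rested 2 h, exposed to compound in DMSO for 24 h at 37 °C, 5% CO2. Luminescence read 10 min after adding luciferase reagent at ambient temperature.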
# Luc counter – blocks Kinase-Glo luciferase, a counter-screen artifact; Q27757; Kinase-Glo luciferase, ATP luminescence, 8 min; Potency, µM (series often up to 38.3 µM), for inactives: at the highest dose activity change, negative = inhibition, usual class: inhibitors; hit rate 0.28% among 200,000; AID 1379; also: % is scaled to controls: 0 for no effect and ±100 for the full control effect; nearly all actives have a fitted effect of over 60% in size
#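 Compounds were added to a substrate mix at pH 7.2 (50 mM imidazole, 10 uM ATP, within the enzyme's linear range), followed by Kinase-Glo detection reagent; luminescence was measured after 8 minutes at ambient temperature.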
# ELG1 genotox – inducers of genotoxicity in HEK293T ELG1-luciferase cells. HEK293T ELG1-luciferase reporter, luminescence, 16 h. Potency, µM (doses to about 46 µM), for the others: at the highest dose activity change, positive = activation, most hits filed as activators. hit rate 1.3% among 330,000. AID 504466; also: % of control where 0% means no effect; nearly all actives have a fitted effect of over 60% in size
#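 After overnight (16 hr) compound treatment at 37 °C, ELG1-luciferase HEK293T cells were lysed with ONE-Glo; luminescence quantified 30 min later at room temperature.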
# Active calls of the source: *; ? = inconclusive; nt = not tested or not shown; [ ] = remark or other dose. Calls follow the shape of the dose curve; as a rule, active = well fitted curve in the direction sought with a large enough effect; inconclusive = small, poorly fitted or top-dose-only effect, or another doubt; inactive = no such curve, though single readings can be large; an effect the other way counts as inactive or inconclusive. Potency is read from the fitted curve at half-maximal effect.
SMILES,SMN2 splice enh,FLuc modulator,NPC1 promoter act,Rab9 promoter act,Luc counter,ELG1 genotox
Cn1c(=O)n(C)c2cc(N3CCOCC3)c(NS(=O)(=O)c3ccc(F)cc3)cc21,8%,1%,nt,nt,nt,nt
Cc1ccc(-c2nc3c4ccccc4n(CC(=O)N4CCN(c5ccc(F)cc5)CC4)c(=O)n3n2)cc1,nt,-3%,nt,nt,nt,nt
COc1ncc2nc(-c3cc(F)cc(F)c3)c(=O)n(CCc3ccccc3)c2n1,-14%,nt,nt,nt,-3%,nt
Cc1ccc(C(=O)c2cn(Cc3ccccc3C)c3nc(C)ccc3c2=O)cc1,-5%,4%,nt,nt,nt,nt
O=C(CSc1nnc(NC(=O)c2ccco2)s1)Nc1ccc2c(c1)OCCO2,6%,13µM*,9%,0%,-3%,13%
Cc1cc(C)cc(OCC(=O)Nc2cccc(C(=O)O)c2)c1,?,15µM*,?,?,-5%,27%
COc1cc(OC)c(NC(=O)C2CCN(S(=O)(=O)c3ccc4c(c3)oc(=O)n4C)CC2)cc1Cl,-2%,-6%,nt,nt,nt,nt
CCN(CC(=O)Nc1ccc(NC(C)=O)cc1)C(=O)c1ccc2c(c1)S(=O)(=O)N=C1CCCCCN12,nt,11µM*,0%,-1%,nt,-10%
CC(/C=C1\SC(=S)N(CC(=O)N2CCN(c3ccccc3)CC2)C1=O)=C\c1ccccc1,-1%[1.84 µM],1%,-2%,-5%,-2%,-2%
COc1ccc(CCn2c3c(c(=O)[nH]c2=O)C(NC(=O)c2ccccc2)(C(F)(F)F)C(=O)N3)cc1OC (centres undefined),7%,-2%,nt,nt,nt,nt
Cc1ccc(C(=O)NCCn2cc(SCC(=O)Nc3nnc(C)s3)c3ccccc32)cc1,-55%,17µM*,-3%,26%,1%,?
CCOC(=O)c1c(C)sc(-c2c(-c3ccc(OC)c(F)c3)[nH]c3c2c(=O)[nH]c(=O)n3C)c1O,nt,-1%,nt,nt,nt,nt
O=C(N/N=C/c1cccc(O)c1)N/N=C/c1cccc(O)c1,nt,5.4µM*,14%,10%,nt,7%
CCc1ccc(C(=O)NNC(=O)CN2C(=O)NC(CC)(c3ccccc3)C2=O)cc1 (centres undefined),nt,17µM*,5%,-1%,nt,1%
CC(=O)Nc1ccc(C2=NNC(=NCC3CCCO3)SC2)cc1 (centres undefined),nt,-19%,11%,16%,nt,2%
COCCCn1cnc2c(c1=O)c1nc3ccccc3nc1n2-c1ccccc1,-7%,2%,1%,2%,-2%,-1%
CC[C@H]1NC(=O)c2cc(S(N)(=O)=O)c(Cl)cc2N1,-1%[20.6 µM],nt,nt,nt,-1%[17.1 µM],nt
COc1ccc(-c2onc(C)c2C)cc1S(=O)(=O)N(C)Cc1ccccc1,nt,-17%,nt,nt,nt,nt
CCOc1ccc(-c2nc(CSCC(=O)N3CCN(C(=O)c4ccco4)CC3)c(C)o2)cc1,-26%,19µM*,30%,21%,-1%,-1%
CCOCc1nnc(NC(=O)c2cccs2)s1,14%,-13%,0%,-1%,2%,1%
COC(=O)c1sc2nc(CSc3nc4ccc(C)cc4[nH]3)[nH]c(=O)c2c1C,-2%,0%,-1%,-22%,-2%,0%
Cc1ccccc1Cn1nnc2c(=O)[nH]c(C3CCCN(C(=O)c4ccc(F)cc4)C3)nc21 (centres undefined),28%,3%,nt,nt,nt,nt
CCCNC(=O)c1cc(-c2ccc(OC)cc2)on1,10µM*,2.4µM*,0.89µM*,2.8µM*,-4%,4.6µM*
Cc1ccc(NC(=O)CNCc2cccs2)c(Br)c1,nt,27µM*,30%,19%,nt,?
CC1CCc2c(sc(NC(=O)C3=COCCO3)c2C(N)=O)C1 (centres undefined),nt,0.76µM*,2.5µM*,1.6µM*,nt,?
SMILES,SMN2 splice enh,FLuc modulator,NPC1 promoter act,Rab9 promoter act,Luc counter,ELG1 genotox
COc1ccc(N2CCN(C(=O)c3ccc4nc(N5CCC(C)CC5)sc4c3)CC2)cc1,6%,?,nt,nt,nt,nt
c1ccc2c(C3=NNC(=NC4CC4)SC3)c[nH]c2c1,2µM*,1.5µM*,?,0.63µM*,-13%,?
COc1cccc(N=Nc2c(C)[nH]n(-c3ccccc3)c2=O)c1,nt,11µM*,?,?,nt,?
Cc1ccc(-c2nc(SCC(=O)Nc3cc(S(=O)(=O)N4CCCCC4)ccc3Cl)n[nH]2)cc1,5%[1.84 µM],15µM*,-5%,-7%,-3%,0%
Cc1nc(-c2ccc(F)cc2)sc1CCNC(=O)c1ccco1,nt,-10%,nt,nt,nt,nt
CNc1nc(-c2ccccc2)[n+](-c2ccc(C)cc2)s1,nt,6.7µM*,13%,12%,nt,1%
O=C(Nc1ccon1)c1cc2c(s1)CCCC2,6.3µM*,3µM*,1.4µM*,1.1µM*,-28%,1.3µM*
CC(C)(CO)CNC(=O)CCc1nnc(CCCc2ccccc2)o1,nt,-15%,-1%,12%,-1%,4%
Cc1cc(C)cc(-n2c(SCC(=O)Nc3ccccc3)nc3c(oc4ccccc43)c2=O)c1,-10%,-1%,nt,nt,nt,nt
CCOc1ccc2nc(N3CCC(C(=O)N4CCN(C(=O)c5ccco5)CC4)CC3)sc2c1,-46%,13µM*,7%,20%,-4%,1%
O=c1/c(=C\c2cc([N+](=O)[O-])cc([N+](=O)[O-])c2O)sc2nc3ccccc3n12,-3%,9.5µM*,-3%,11%,-1%,6%
CCc1ccc(C(=O)c2cn(CC(=O)Nc3cccc(OC)c3)c3ccc(OC)cc3c2=O)cc1,-7%,5%,0%,-2%,nt,nt
Cc1nc(OCC(C)C)c2sc3nc4c(cc3c2n1)COC(C)(C)C4,nt,9.5µM*,1.8µM*,1.4µM*,nt,?
Cc1nc(/C=C/c2ccccc2)cc(/C=C/c2ccccc2)n1,24%,19µM*,1%,2%,17%,?
CCOc1ccc(NS(=O)(=O)c2ccc(C)c(C(=O)O)c2)cc1,nt,nt,nt,nt,0%,nt
Cn1cnnc1SCc1nc(N)nc(Nc2ccccc2)n1,5%,?,?,?,-2%,?
COc1nc(C)nc2c1sc1nc3c(cc12)COC(C)(C)C3,14µM*,13µM*,2.5µM*,2µM*,9%,8.2µM*
N#C/C(=N\Nc1cccc(F)c1)C(=N)N1CCCCCC1,13µM*,2.4µM*,0.5µM*,0.56µM*,0%,?
CCC(CC)NC(=O)c1cccc(NC(=O)C(C)C)c1,?,0%,-1%,-1%,2%,-1%
COc1ccc2c(c1)C1=NN(/C(C)=C/C(C)=O)C(c3ccc(F)cc3)C1CC2 (centres undefined),8%,27µM*,25%,19%,-5%,?
C=CCc1c(C)nc(-c2ccccc2)nc1N/N=C(\C)c1ccccc1,-10%,17µM*,0%,-1%,1%,0%
O=C1OC(c2cc(I)c(O)c(I)c2)(c2cc(I)c(O)c(I)c2)c2ccccc21,nt,nt,nt,nt,2%[39.9 µM],nt
Cc1ccc(Nc2nc(N)nc(CC#N)n2)cc1,18µM*,11µM*,?,?,-2%,18µM*
COc1cc(/C=N/Nc2cccc3cccnc23)cc(OC)c1O,?,2.7µM*,-2%,?,-3%,6%
COc1ccc(NC(=O)C2CCCO2)cc1Cl (centres undefined),nt,-1%,0%,-2%,14%,15%
